Laboratory results taken from ChEMBL document CHEMBL4513216, “Probing the Open Global Health Chemical Diversity Library for Multistage-Active Starting Points for Next-Generation Antimalarials” (ACS Infect Dis, 2020).
Hit rate of the full screen: of about 69,000 compounds, about 8,600 (12%) showed an effect of 50% or more. Shown is part of a subset that was picked to be rich in strong results.

Test system: Plasmodium berghei
Test: Screen against P. berghei liver stage (PbLuc), transformed with Luciferase, at 10uM
Assay type: functional, HepG2
Conditions: tested at 10 uM

Row | Compound | INHIBITION [%]
1 | CCS(=O)(=O)N1CCN(Cc2cccnc2)c2nc(C)ccc2C1 | 38.1
2 | C=c1ncsc1=C1NN=C(C2CCCN2C(=O)Cn2cccn2)O1 (centres undefined) | 19.24
3 | COCCN1C(=O)[C@@H]2CC[C@H]1CN(C(=O)Cc1ccc(O)c(Cl)c1)C2 | -82.7
4 | Cc1cc(N[C@H]2CN(CC(C)(C)N3CCOCC3)C[C@@H]2C2CC2)ncn1 | 35.8
5 | O=C(c1cncc(F)c1)N1CCC(c2ncc[nH]2)CC1 | 31.2
6 | COc1ccnc(CNc2nc(C)nc(C)c2C)c1 | -27.6
7 | CC1COCCN1C(=O)Cc1cc(Cl)c2c(c1)OCCO2 (centres undefined) | 26.8
8 | COc1ncnc2c1CCN(Cc1cccc(C)n1)CC2 | 10.7
9 | Cc1nc(CN2CC[C@H]3[C@H]2CCN3c2nncs2)cs1 | 40.8
10 | CCNC(=O)CN(CC)C(=O)Cc1csc(C(C)C)n1 | 81.6
11 | Cc1cc(C)n(CC(C)NCc2nc(-c3cccnc3)no2)n1 (centres undefined) | 45.9
12 | CN(C)CCC(Nc1nc(N)nc2c1CCNCC2)c1ccccc1 (centres undefined) | 68.5
13 | Cc1ccc2nc(C)cc(NCCNS(=O)(=O)c3cccnc3)c2c1 | 39.7
14 | CCCn1nccc1-c1cc(C2CCN(S(C)(=O)=O)CC2)nc(C)n1 | -39.4
15 | CN1CCC(Cc2cnc3ccccc3c2)C1 (centres undefined) | 45.2
16 | CC(C)Nc1nc2c(c(NC3CC3)n1)CCN(C1CCOCC1)CC2 | 23.1
17 | CCn1cc(-n2cc3nc(N4CCCC4)[nH]cc-3c2=O)cn1 | -29.6
18 | Cn1cc(CN2CCOC(c3nccnc3-c3cccc(F)c3)C2)cn1 (centres undefined) | 23
19 | c1cc2c(cc1-n1nc(C3CC3)nc1-c1csnn1)OCCO2 | 27.2
20 | O=C(c1cccnc1)N1CCC2(CC1)COC(COc1ccccn1)C2 (centres undefined) | -2.25
21 | CC(NC(=O)Cc1cccs1)(C(N)=O)c1cccc(Cl)c1 (centres undefined) | 60
22 | COc1ccccc1NC(=O)NCCCC(=O)Nc1cn[nH]c1 | -12.1

Row | Compound | INHIBITION [%]
23 | CCC(=O)N1CCCCC1c1nc(O)c2c(n1)CN(S(C)(=O)=O)CC2 (centres undefined) | 10.9
24 | CNC(=O)[C@@H]1C[C@@H](NC(=O)c2cn(C)nc2C)CN1Cc1sccc1C | 25.8
25 | c1ccc(-c2ncc3c(n2)C2(CCN(c4ncccn4)C2)COC3)cc1 (centres undefined) | -39.1
26 | CN(C)C(=O)[C@@H]1CC[C@@H]2[C@@H](CCN2Cc2nccs2)O1 | -22.1
27 | COc1cc(N2CC[C@@H]3O[C@@H](c4ccncn4)C[C@H]3C2)ncn1 | 73.2
28 | CCOCC1CN(c2ccncn2)Cc2cnn(CC3CC3)c21 (centres undefined) | -8.19
29 | NC(=O)c1ccnc(N2CCCC(CO)(Cc3ccccc3)C2)c1 (centres undefined) | 10.1
30 | O=C(c1ccsc1)N1CCN2C[C@H](OCc3cccnc3)C[C@H]2C1 | 21.6
31 | O=C(NCc1cccnc1)c1nc2c(s1)CCCN2C(=O)C1CC1 | 27.6
32 | Cc1oncc1C(=O)N1CC[C@H]2[C@H](C[C@@H](CN3CCCC3)N2C)C1 | 16.6
33 | CNc1cncc(C2CCCN2C(=O)c2ccc3c(c2)CCC3)n1 (centres undefined) | 54.5
34 | CN(CCOCC1CC1)C(=O)Nc1ccc([S+](C)[O-])c(F)c1 (centres undefined) | 41.3
35 | O=S(=O)(Cc1ccccc1)c1nnc(N2CCCC2)s1 | 53.8
36 | CC(C)N(C)C(=O)c1ccc(CNc2cncc(Cl)n2)cc1 | 32.9
37 | NC(=O)c1nc2c(s1)CCN(C(=O)Nc1ccccc1)CC2 | 40.5
38 | Cn1cc(CN2C[C@@H]3COC[C@]3(CNC(=O)c3ccccc3)C2)cn1 | 30.3
39 | Cc1ccc(OCCNc2cccc(C(=O)N3CCOCC3)c2)cc1 | -17.3
40 | Cc1noc([C@H]2C[C@@H]3CCN(C(=O)c4cccn4C)C[C@H]3O2)n1 | 25.8
41 | CC1(C(=O)NC2CCCC2)CCCN(c2cnccn2)C1 (centres undefined) | -4.51
42 | O=C1CN(C(=O)C2CCCCC2)CC(O)CN1Cc1ccc(Cl)cc1 (centres undefined) | -0.473
43 | CCS(=O)(=O)Nc1ccn(Cc2c(F)cccc2Cl)n1 | -39.5
44 | COC(=O)CCC(=O)N1CCCC2(CCCN2Cc2cccc(F)c2)C1 (centres undefined) | 37.6

Row | Compound | INHIBITION [%]
45 | CC(C)CC(=O)N(C)CC(=O)Nc1ccc(Br)cn1 | 29.7
46 | COc1cccc2c1OCC(NCc1cnn(-c3ccccc3)c1)C2 (centres undefined) | 62.8
47 | Cc1cc(-c2ccccc2C(=O)O)nc(C2CCCN(C)C2)n1 (centres undefined) | 30.8
48 | CCNc1c(NC(=O)C2CC2)c(=O)oc2ccccc12 | -21.9
49 | Cn1nc(-c2cccc(Cl)c2)c(Br)c1C(=O)O | 46.1
50 | CC(C)(C)OC(=O)Cn1nc(C2CC2)cc(C(F)(F)F)c1=O | 32
51 | CC(CCNC(=O)NCCc1ccncc1)c1ccccc1 (centres undefined) | 55.9
52 | Cn1cnnc1C1CCCN(Cc2nc(Cc3ccccc3)no2)C1 (centres undefined) | 3.13
53 | C=C(C)Cn1nnc(C2(NC(=O)c3ccccc3)CCCC2)n1 | 71.2
54 | Cc1cc(C(=O)N(CC(C)C)CC(O)c2ccc(F)cc2)[nH]n1 (centres undefined) | -36.4
55 | O=S(=O)(NCCn1cc(C2CCCNC2)nn1)c1ccc(Cl)cc1 (centres undefined) | 35.4
56 | O=C(O)c1ccc(N2CCC(Cc3ccccc3)CC2)nn1 | -23.2
57 | Cc1ccc(CN(Cc2ccncc2)C2CC(C)(C)NC(C)(C)C2)o1 | 7.05
58 | Cc1cccc2c1N(C)C(=O)C21CC(=O)Nc2c1cnn2C(C)(C)C (centres undefined) | -23.9
59 | CNC(=O)[C@@H]1C[C@H]2CN(C(=O)c3ccco3)C[C@H]2N1C | 7.84
60 | CC(=O)N1CCC2(CC1)CN(CC(C)C)CC21CCNC1=O (centres undefined) | -33.1
61 | Cc1n[nH]c(C2CN(C(=O)c3cc(C4CC4)on3)CCO2)n1 (centres undefined) | 49.2
62 | CC/N=c1\nc(NCC)nc2n1C(O)(Nc1cccc(Cl)c1Cl)CS2 (centres undefined) | 28.6
63 | Cc1nccn1C1CCCN(C(=O)c2ccc3c(c2)CCC3)C1 (centres undefined) | -0.96
64 | CC(c1ccon1)N(C)Cc1cc(O)c2cc(F)ccc2n1 (centres undefined) | 36
65 | CN(C1CCc2ccccc2C1)S(C)(=O)=O (centres undefined) | 53.5
66 | Cc1nc(C)n(C2CCCN(C(=O)c3sccc3C)C2)n1 (centres undefined) | -19.6

Row | Compound | INHIBITION [%]
67 | CC(C)N(C)S(=O)(=O)c1ccc2c(c1)CCN(C(=O)c1ccccn1)C2 | -12.1
68 | COCCN1C[C@@H]2[C@@H](OC)CCN(Cc3ccco3)[C@@H]2C1 | 22.2
69 | COc1ccc(-c2c(C(C)C)nn3c(=N)c(C#N)n[nH]c23)cc1 | 53.1
70 | CC(C)NC(=O)N1Cc2nccn2CC(COc2cccnc2)C1 (centres undefined) | 22.4
71 | CCn1cc(CNc2ccc(N(C)CCOC)cn2)cn1 | 57.2
72 | CCc1nc(C2CCCN(C(=O)c3ccc(Cl)cc3)C2)no1 (centres undefined) | 23.4
73 | Cc1cccc(NC(=O)CN(C)C(=O)c2ccc(-n3cccc3)nc2)n1 | 8.08
74 | CSc1ccc(-c2nc(CN3C[C@@H](C)NC[C@@H]3C)c(C)o2)cc1 | 24
75 | COc1cc(CNCc2c(C)nn(C)c2N(C)C)ccn1 | 42.6
76 | CCS(=O)(=O)N1CCN(C(C)(C)CO)CC1 | 11
77 | N[C@@H]1CC[C@H](C(=O)NCCc2nc(-c3ccccc3)cs2)C1 | -9.2
78 | CC(=O)N(Cc1ncc(C(C)C)o1)C1CCN(CCC#N)C1 (centres undefined) | -6.865
79 | O=C1NCC(C(=O)Nc2ncc(Cc3ccc(F)cc3)s2)N1 (centres undefined) | 26.5
80 | CCN(CC)C(=O)N1CCOCC1c1c(C)nn(C)c1C (centres undefined) | 10.7
81 | CN(C)c1ncc(CN2CCC(c3nnsc3S(C)(=O)=O)CC2)cn1 | 51.2
82 | CC(C)c1nc(C2CCCN(C(=O)CCc3cscn3)C2)no1 (centres undefined) | -43.5
83 | CN1CCOCC2(CCCN(C(=O)c3cnccn3)C2)C1 (centres undefined) | 18.3
84 | CC(CNCc1ccncc1)Oc1ccccn1 (centres undefined) | -52.1
85 | CC(C)[C@H]1CN(c2cnccn2)C[C@@H]1NC(=O)C1(C#N)CCOCC1 | 49.5
86 | CNc1ncccc1CN1CCC1c1cc(N)nc(C)n1 (centres undefined) | 10.9
87 | N#CC1(NC(=O)COC(=O)Cc2cc(Cl)c3c(c2)OCCO3)CCCC1 | 38.9
88 | c1cc(CN2CCCn3cnc(COCC4CC4)c3C2)co1 | 35.7

Row | Compound | INHIBITION [%]
89 | COCCCN1C(=O)CC[C@H]2CN(c3nc4ccccc4s3)CC[C@H]21 | 41.2
90 | CCCS(=O)(=O)N1CCC(NC(=O)c2cc(CC)c(C)s2)CC1 | 2.91
91 | CCN(Cc1noc(CC(C)C)n1)Cc1ccccc1OCC(=O)O | 11.8
92 | Cc1ccccc1CC(C)(C)NC(=O)c1cccc(OCC(N)=O)c1 | 36.3
93 | CN(Cc1ccco1)C(=O)CN1C(=O)c2ccccc2C1=O | 33.4
94 | Cc1ccn(CC(=O)NCCCOc2ccccc2F)c(=O)c1 | 10.9
95 | COc1ccc(C)cc1C(C)NCc1cccn1C (centres undefined) | -40.7
96 | Cc1nnc(N2CCCC3(CN(Cc4ccncc4)CCO3)C2)o1 (centres undefined) | 10.1
97 | CSc1nccc(NCc2cc3n(n2)CCCN(C(=O)C2CCC2)C3)n1 | 15.9
98 | CS(=O)(=O)Nc1ccn(Cc2ccc(Cl)cc2)n1 | 58.2
99 | Cc1ccccc1CC1(CO)CCCN(c2ncnc3sccc23)C1 (centres undefined) | 87.9
100 | COc1ccc(CN2CCn3cncc3C2)cc1Cn1cncn1 | 16.1
101 | CCS(=O)(=O)N1CCC(NC(=O)c2cc3ccccc3cc2O)CC1 | 80.55
102 | COc1cccc(N2CCN(Cc3nccn3C(C)C)CC2=O)c1 | 59.5
103 | CC(CCN1CCCn2nc(CNS(C)(=O)=O)cc2C1)c1ccccc1 (centres undefined) | 27.6
104 | Cc1cc(N2CCCC(N(C)C)C2)n2nccc2n1 (centres undefined) | 55.4
105 | Cc1nnc(NC(=O)NCc2ccc(N3CCOCC3)nc2)s1 | -43.6
106 | CCC1(CC)Cc2ccccc2-c2nc(CN(C)C)nc(O)c21 | 53.7
107 | COCC1CCN(CCCc2cn[nH]c2)CC1 | 30.8
108 | O=C(O)CNc1cc(-c2nccnc2N2CCCC2)c2cc[nH]c2n1 | 51.8
109 | CN(C)C(=O)CO[C@H]1CN(Cc2nccs2)[C@@H]2COC[C@H]12 | 0.71
